Source: PubChem BioAssay (NCATS)
Records with an inconclusive call do not appear. A call without a number means that no potency is given here. Calls of active or inactive are those of the source. The call rests on the fitted dose curve; in most records, active means well fitted inhibition curve with a large enough effect; inconclusive means small, poorly fitted or top-dose-only effect; inactive means flat fitted curve, though single readings scatter.

Experiments:
Assay in all cases: qHTS profiling for inhibitors of Plasmodium falciparum proliferation (AID 504749); further: nearly all actives have a fitted effect of over 60% in size
Settings in all cases: P. falciparum in erythrocytes, SYBR Green DNA, 72 h; series mostly up to 28.7 µM
CP185 = test system: CP185
Procedure, shortened: (§1)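 Infected RBCs, 0.3% parasitemia/2.5% Hct final; cpd 72 h, 37 C, 5% CO2; lysis buffer with saponin/triton/SYBR Green I, o/n RT dark; FI 485/535; norm. to artemisinin (0.29 uM) and DMSO.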

CP191 = test system: CP191
Procedure, shortened: as §1

CP192 = test system: CP192
Procedure, shortened: as §1

CP194 = test system: CP194
Procedure, shortened: as §1

CP201 = test system: CP201
Procedure, shortened: as §1

CP203 = test system: CP203
Procedure, shortened: as §1

CP211 = test system: CP211
Procedure, shortened: as §1

CP215 = test system: CP215
Procedure, shortened: as §1

CP217 = test system: CP217
Procedure, shortened: as §1

CP238 = test system: CP238
Procedure, shortened: as §1

CP250 = test system: CP250
Procedure, shortened: as §1

CP252 = test system: CP252
Procedure, shortened: as §1

CP256 = test system: CP256
Procedure, shortened: as §1

CP262 = test system: CP262
Procedure, shortened: as §1

CP265 = test system: CP265
Procedure, shortened: as §1

CP266 = test system: CP266
Procedure, shortened: as §1

CP268 = test system: CP268
Procedure, shortened: as §1

CP237 = test system: CP237
Procedure, shortened: as §1

CP247 = test system: CP247
Procedure, shortened: as §1

CP260 = test system: CP260
Procedure, shortened: as §1
Potency means the concentration at half of the fitted maximal effect.

Row | SMILES | Potency (CP185) | Potency (CP191) | Potency (CP192) | Potency (CP194) | Potency (CP201) | Potency (CP203) | Potency (CP211) | Potency (CP215) | Potency (CP217) | Potency (CP238) | Potency (CP250) | Potency (CP252) | Potency (CP256) | Potency (CP262) | Potency (CP265) | Potency (CP266) | Potency (CP268) | Potency (CP237) | Potency (CP247) | Potency (CP260)
1 | c1ccc2c(c1)OCC(C1=NCCN1)O2 (stereo not given) | inactive | inactive | inactive | inactive | inactive | inactive | inactive | inactive | inactive | inactive | inactive | inactive | inactive | inactive | inactive | inactive | inactive |  |  | 
2 | NCC1(CC(=O)O)CCCCC1 | inactive | inactive | inactive | inactive | inactive |  | inactive | inactive | inactive | inactive | inactive | inactive | inactive | inactive | inactive | inactive | inactive | inactive | inactive | inactive
3 | CN1CCN(C(=O)O[C@H]2c3nccnc3C(=O)N2c2ccc(Cl)cn2)CC1 | inactive | inactive | inactive | inactive | inactive | inactive | inactive | inactive | inactive | inactive | inactive | inactive | inactive | inactive | inactive | inactive | inactive | inactive | inactive | inactive
4 | CC(C)(C)CC(C)(C)c1ccc(O)cc1 | inactive | inactive | inactive | inactive | inactive |  | inactive | inactive | inactive | inactive | inactive | inactive | inactive | inactive | inactive | inactive | inactive | inactive | 11.2 µM (active) | inactive
5 | CCN(CC)CCOC(=O)C(O)(c1ccccc1)c1ccccc1 | inactive | inactive | inactive | inactive | inactive | inactive | inactive |  | inactive | inactive | inactive | inactive |  | inactive | inactive | inactive | inactive | inactive | inactive | inactive
6 | O=P1(NCCCl)OCCCN1CCCl (stereo not given) | inactive | inactive | inactive | inactive | inactive |  | inactive | inactive | inactive | inactive | inactive | inactive | inactive | inactive | inactive | inactive | inactive | inactive | inactive | inactive
7 | COc1ccccc1N1CCNCC1 | inactive | inactive | inactive | inactive | inactive |  | inactive | inactive | inactive | inactive | inactive | inactive | inactive | inactive | inactive | inactive | inactive | inactive | inactive | 
